Screens as filed in PubChem BioAssay.
HPGD block = HPGD (human) dehydrogenase inhibition | P15428 | purified HPGD, NADH fluorescence kinetic, PGE2 substrate | Potency, µM, most hits filed as inhibitors | 150,000 tested, 4.3% active | AID 894
Target sequence (P15428 whole entry, looked up): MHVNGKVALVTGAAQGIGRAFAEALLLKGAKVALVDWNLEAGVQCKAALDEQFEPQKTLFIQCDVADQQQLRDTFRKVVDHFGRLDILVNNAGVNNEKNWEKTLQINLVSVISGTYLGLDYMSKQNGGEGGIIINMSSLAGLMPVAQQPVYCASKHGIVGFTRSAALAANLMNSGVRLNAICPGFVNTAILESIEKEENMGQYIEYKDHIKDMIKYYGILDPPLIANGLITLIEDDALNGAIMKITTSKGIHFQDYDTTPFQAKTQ
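NADH formation kinetics: reaction with 30 uM PGE2 and 1 mM NAD+ (final), 20 nM enzyme, Tris-HCl pH 8 with Tween 20, after 15 min compound preincubation at room temperature. Fluorescence change, last versus first of five reads.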
ALDH1A1 inh = blocks purified human ALDH1A1 activity. Potency, µM (doses to about 75.3 µM), hits mostly inhibitors. Purified ALDH1A1, NADH fluorescence, propionaldehyde substrate. 220,000 tested, 7.3% active. P00352
Tau fluor counter = counter-screen for tau fibril formation inhibitors | 280,000 tested, 0.93% active | AID 1463 | Potency, µM (top dose mostly 57.7 µM) | tau K18 P301L Alexa594 fluorescence, heparin fibrillization; active = well fitted curve in the direction sought with a large enough effect; inconclusive = small, poorly fitted or top-dose-only effect, or another doubt; inactive = no such curve, though single readings can be large; an effect the other way counts as inactive or inconclusive; note: nearly all actives have a fitted effect of over 55% in size
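Human tau K18 P301L (15 uM unlabeled, 0.24 uM Alexa 594-labeled) in 100 mM sodium acetate pH 7 with 20 uM heparin, 6 hr at 37 C. ThT 30 uM added, 1 hr ambient; Alexa 594 FP and total fluorescence read at 555/632 nm.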
Tau fibril ThT = inhibitors of human tau fibril formation, thioflavin T binding; P10636; recombinant tau K18 P301L (four-repeat tau fragment), heparin-induced fibrillization, ThT fluorescence; Potency, µM (highest dose often 57.4 µM), hits mostly inhibitors; 270,000 tested, 2.1% active; AID 1460; active = well fitted curve in the direction sought with a large enough effect; inconclusive = small, poorly fitted or top-dose-only effect, or another doubt; inactive = no such curve, though single readings can be large; an effect the other way counts as inactive or inconclusive; note: nearly all actives have a fitted effect of over 55% in size
Target sequence (P10636 561-689 P618L limits assumed): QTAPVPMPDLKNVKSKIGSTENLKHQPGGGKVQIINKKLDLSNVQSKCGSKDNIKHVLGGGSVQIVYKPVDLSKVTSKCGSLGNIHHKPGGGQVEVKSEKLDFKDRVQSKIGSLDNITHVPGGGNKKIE
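In this qHTS, human K18 P301L tau is incubated with compound and heparin for 6 hr at 37 C, and Thioflavin T fluorescence then reports fibril load.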
JMJD2E inh = blocks human JMJD2E demethylase activity; B2RXH2; JMJD2E catalytic domain, FDH-coupled NADH fluorescence (FDH is formaldehyde dehydrogenase); Potency, µM (series often up to 57.1 µM), most hits filed as inhibitors; 230,000 tested, 1.6% active; note: nearly all actives have a fitted effect of over 50% in size
Target sequence (B2RXH2 1-337 limits assumed): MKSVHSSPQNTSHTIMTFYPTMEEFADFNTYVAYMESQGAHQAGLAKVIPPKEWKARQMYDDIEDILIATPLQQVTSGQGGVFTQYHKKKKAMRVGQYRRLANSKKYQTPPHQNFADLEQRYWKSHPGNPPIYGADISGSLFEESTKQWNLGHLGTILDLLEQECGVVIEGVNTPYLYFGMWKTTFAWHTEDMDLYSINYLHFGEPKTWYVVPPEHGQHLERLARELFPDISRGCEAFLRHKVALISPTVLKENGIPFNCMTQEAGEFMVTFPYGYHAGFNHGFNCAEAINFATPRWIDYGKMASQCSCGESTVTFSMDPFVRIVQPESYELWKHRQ
Tau fibril FP = tau fibrillization inhibition (FP); P10636; K18 P301L tau heparin fibrillization, Alexa594 FP, 6 h; Potency, µM (top dose mostly 57.7 µM), actives largely listed as inhibitors; 280,000 tested, 0.39% active; AID 1468; active = well fitted curve in the direction sought with a large enough effect; inconclusive = small, poorly fitted or top-dose-only effect, or another doubt; inactive = no such curve, though single readings can be large; an effect the other way counts as inactive or inconclusive; note: nearly all actives have a fitted effect of over 55% in size
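Quantitative HTS format: compounds meet 15 uM recombinant K18 P301L tau and Alexa 594-tau tracer in 100 mM sodium acetate pH 7; 20 uM heparin triggers fibrillization at 37 C over 6 hr; FP gives the signal.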
Hits are given with their value; [ ] = another dose, or the depositor's remark. Rows were chosen to be rich in hits. Some 9.9% of all compounds tested hit in one or more screens of this group. Unless noted, calls come from the whole dose curve; as a rule, active = well fitted inhibition curve with a large enough effect (not every such curve was filed as active); inconclusive = small, poorly fitted or top-dose-only effect, or another doubt; inactive = no such curve, though single readings can be large or run the other way.

`Cc1ccc(-c2ccc(/C=C3\SC(N4CCOCC4)=NC3=O)o2)cc1` gave ALDH1A1 inh inconclusive, Tau fluor counter inconclusive, Tau fibril ThT 13µM, JMJD2E inh inactive and Tau fibril FP inactive.
`C=CCn1c(O)c(N=NC(=O)OC(C)(C)C)c2ccccc21` gave HPGD block inconclusive, ALDH1A1 inh inconclusive, Tau fluor counter inactive, Tau fibril ThT inactive, JMJD2E inh inactive and Tau fibril FP inactive.
O=C1c2ccccc2C(O)(O)[C@@]1(O)[C@]1(O)C(=O)c2ccccc2C1(O)O was read as HPGD block inactive and ALDH1A1 inh 0.25µM.
`Cc1cccc(C)c1N1CCN(C(=O)Cn2cncn2)CC1` gave ALDH1A1 inh 12.6µM, Tau fluor counter inactive, Tau fibril ThT inconclusive, JMJD2E inh inactive and Tau fibril FP inactive.
Screening O=C(c1ccc(S(=O)(=O)NCc2ccco2)cc1)N1CCN(Cc2ccc3c(c2)OCO3)CC1 returned ALDH1A1 inh inactive, Tau fluor counter inactive, Tau fibril ThT inactive, JMJD2E inh inactive and Tau fibril FP inactive.
O=C1C2C3C=CC(C3)C2C(=O)N1/N=C/c1cn(Cc2ccccc2)c2ccccc12 (stereo not given) was read as HPGD block inactive, ALDH1A1 inh inactive, Tau fluor counter inactive, Tau fibril ThT inactive, JMJD2E inh inactive and Tau fibril FP inactive.
Screening O=C(Nc1ccc(OC(F)(F)F)cc1)C(Cc1ccccc1)NS(=O)(=O)c1cccc2nsnc12 (stereo not given) returned Tau fluor counter inconclusive, Tau fibril ThT inactive and Tau fibril FP 16µM.
Screening CCCCC1=CC2=CC(=O)C(C)(OC(=O)CC)C(=O)C2=CN1C1CCCC1 (stereo not given) returned HPGD block inactive, ALDH1A1 inh inactive[13.5 µM], Tau fluor counter inactive[11.6 µM], Tau fibril ThT inactive[11.5 µM], JMJD2E inh inconclusive and Tau fibril FP inactive[11.6 µM].
O=C(Nc1nccs1)c1cc(-c2ccco2)nc2ccccc12 was read as HPGD block inactive, ALDH1A1 inh inconclusive, Tau fluor counter inactive, Tau fibril ThT inconclusive, JMJD2E inh inconclusive and Tau fibril FP inactive.
`Cc1cccc(N2CCN(C(=O)c3cn(CC(C)C)c(=O)c4c3c3ccccc3n4C)CC2)c1C` gave Tau fluor counter inactive, Tau fibril ThT inactive and Tau fibril FP inactive.
`Cc1cnc(NC(=O)CSc2nc3ccccc3c(=O)[nH]2)s1` gave HPGD block 16µM, ALDH1A1 inh inactive, Tau fluor counter inactive, Tau fibril ThT inactive, JMJD2E inh inactive and Tau fibril FP inactive.
CCOC(=O)C1=C(O)C(=O)N(Cc2ccc(C(C)(C)C)cc2)CC1 was read as ALDH1A1 inh 14.1µM, Tau fluor counter inactive, Tau fibril ThT inactive, JMJD2E inh inactive and Tau fibril FP inactive.
Cc1ccc(/C=C/C(=O)N2CCN(S(=O)(=O)c3ccc(C)c(C)c3)CC2)o1 was read as HPGD block 22µM, ALDH1A1 inh 3.5µM, Tau fluor counter inactive, Tau fibril ThT inconclusive, JMJD2E inh inconclusive and Tau fibril FP inactive.
Cc1c(Cl)ccc2c(C(=O)NC(C)c3ccncc3)cc(-c3ccncc3)nc12 (stereo not given) was read as ALDH1A1 inh 1.12µM, Tau fluor counter inactive, Tau fibril ThT inconclusive, JMJD2E inh inactive and Tau fibril FP inactive.
For Cc1cccc(OCC(O)CN2CC3(C)CC2CC(C)(C)C3)c1 (stereo not given) the results were HPGD block inactive, ALDH1A1 inh inactive, Tau fluor counter inactive, Tau fibril ThT inactive, JMJD2E inh inactive and Tau fibril FP inactive.
Screening COc1cc2c(=O)n(Cc3ccccc3)c(=O)n(CC(=O)NCc3ccco3)c2cc1OC returned HPGD block inconclusive, ALDH1A1 inh 1.41µM, Tau fluor counter inactive, Tau fibril ThT inactive, JMJD2E inh inconclusive and Tau fibril FP inconclusive.
O=c1cnc2cncnc2n1Cc1ccccc1 was read as ALDH1A1 inh 3.98µM.
Screening COc1ccccc1[C@H]1C(c2ccccc2)=NN(c2ccccc2)[C@@H]1CO returned HPGD block inconclusive, ALDH1A1 inh inconclusive, Tau fluor counter 32µM[quencher], Tau fibril ThT inconclusive and Tau fibril FP inactive.
Screening COc1ccc(N2C(=O)CN(Cc3ccc(OC)c(OC)c3)C2=S)cc1 returned ALDH1A1 inh inactive, Tau fluor counter inactive, Tau fibril ThT inactive, JMJD2E inh inactive and Tau fibril FP inactive.
Screening Cc1ccc(CNS(=O)(=O)c2cc(Br)cc3c2N(C(=O)C2CC2)CC3)cc1 returned Tau fluor counter inactive, Tau fibril ThT inactive and Tau fibril FP inactive.
N#Cc1ccc(Oc2ccc(NC(=O)C3CC=CCC3C(=O)O)cc2)cc1 (stereo not given) was read as ALDH1A1 inh 0.501µM, Tau fluor counter inactive, Tau fibril ThT inactive, JMJD2E inh inactive and Tau fibril FP inactive.
`Cc1c(CNCCCc2ccccc2)c(C(=O)O)c(C)n1Cc1ccc(Cl)cc1` gave Tau fluor counter inactive, Tau fibril ThT inactive and Tau fibril FP inactive.
O=[N+]([O-])c1ccccc1/C=N/n1c(C2CCCCC2)n[nH]c1=S was read as HPGD block 15.8µM, ALDH1A1 inh 7.08µM, Tau fluor counter inactive, Tau fibril ThT inactive, JMJD2E inh inactive and Tau fibril FP inactive.
`CCOCc1cc(CN2CCN(c3ccccc3OC)CC2)c(O)c2ncccc12` gave Tau fluor counter inactive, Tau fibril ThT inconclusive and Tau fibril FP inactive.
N#CC1=C2SCN(Cc3ccccc3)CN2C(=O)CC1c1cccs1 (stereo not given) was read as HPGD block 20µM, ALDH1A1 inh 11.2µM, Tau fluor counter inactive, Tau fibril ThT 28.2µM, JMJD2E inh inconclusive and Tau fibril FP inconclusive.
`Cc1csc(C(=O)O)c1NC(=O)c1cccc([N+](=O)[O-])c1` gave ALDH1A1 inh 14µM, Tau fluor counter inactive, Tau fibril ThT inactive, JMJD2E inh inactive and Tau fibril FP inactive.
CCCC(c1nnnn1CCc1ccccc1)N1CCC(C(N)=O)CC1 (stereo not given) was read as HPGD block inactive, ALDH1A1 inh inactive, Tau fluor counter inactive, Tau fibril ThT inactive, JMJD2E inh inactive and Tau fibril FP inactive.
COc1cccc(/C=C/C(=O)OCC(=O)Nc2ccc(Cl)cn2)c1 was read as ALDH1A1 inh inactive, Tau fluor counter inactive, Tau fibril ThT inactive, JMJD2E inh inconclusive and Tau fibril FP inactive.
CCN1CCN(c2cc(C)c3cc(NC(=O)Cc4ccc(OC)c(OC)c4)ccc3n2)CC1 was read as HPGD block inconclusive, ALDH1A1 inh inconclusive, Tau fluor counter inactive, Tau fibril ThT inconclusive, JMJD2E inh inconclusive and Tau fibril FP inactive.
Screening Cc1ccc(Nc2ccc(C(N)=O)cc2[N+](=O)[O-])cc1C returned HPGD block inactive, ALDH1A1 inh inconclusive, Tau fluor counter inactive, Tau fibril ThT inactive, JMJD2E inh inactive and Tau fibril FP inactive.
